Each structure is given as a SMILES string. “And” between values parts separate entries of the source, which are not always exact repeats. Equal values may be shown once. Where a structure was tested more than once in an assay, its records may differ in their call. The source made the active and inactive calls. Rule for the calls: active = hit-call score of the fitted dose curve at least 0.9, where 1 is the maximum; inactive = score below 0.9.

Assay [1] has as its target Transcription factor E2F1 (Homo sapiens) (UniProt Q01094). The assay can be described thus: ATG_E2F_CIS: Attagene CIS-FACTORIAL HepG2 Assay for human E2F Transcription Factor 1 (AID 2282935). The following applies: HepG2 Attagene cis-reporter, E2F reporter RNA transcripts; actives raise or lower the signal. In outline:
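Total RNA from 24 h-treated, reporter-transfected HepG2 cells undergoes DNase I treatment, oligo(dT) reverse transcription, PCR and 6-FAM primer extension before capillary electrophoresis.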

Assay [2] in a line: ATG_E_Box_CIS: Attagene CIS-FACTORIAL HepG2 Assay for human Enhancer Box (E-box) (AID 2282936). The following applies: HepG2 E-box cis-reporter transcription, actives raise or lower the signal. In outline:
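DMSO served as negative control and baseline for bidirectional fitting. Human hepatoma HepG2 cells, transiently transfected with cis-reporter constructs, were dosed 24 h; reporter mRNA read by RT-PCR and capillary electrophoresis.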

A short description of assay [3]: ATG_M_61_CIS: Attagene CIS-FACTORIAL HepG2 Assay for M61 Transcription Factor (Internal Marker) (AID 2282937). Conditions: HepG2 Attagene CIS-FACTORIAL M61 internal marker reporter; actives raise or lower the signal. In outline:
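Readout is reporter mRNA by RT-PCR, fluorescent primer extension and capillary electrophoresis, with gain or loss fitted relative to DMSO. Transfected HepG2 cells carrying endogenous-TF-driven cis reporters were exposed to chemicals for 24 hours.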

The nature of assay [4]: ATG_EGR_CIS: Attagene CIS-FACTORIAL HepG2 Assay for human Early Growth Response 1 (EGR1) (AID 2282938). The following applies: HepG2 Attagene CIS-FACTORIAL EGR reporter mRNA; actives raise or lower the signal. In outline:
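After 24 h compound exposure, RNA from reporter-transfected HepG2 cells was reverse-transcribed, PCR-amplified, fluorescently labelled and resolved by capillary electrophoresis. EGR1 reporter transcript changes, up or down, were fitted against DMSO, reflecting endogenous transcription-factor activity.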

The nature of assay [5]: ATG_M_19_CIS: Attagene CIS-FACTORIAL HepG2 Assay for M19 Transcription Factor (Internal Marker) (AID 2282939). The following applies: HepG2 Attagene CIS-FACTORIAL M19 internal marker reporter; actives raise or lower the signal. In outline: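 Readout: fluorescent reporter-transcript fragments by capillary electrophoresis after RT-PCR. Human HepG2 liver cells carried transfected MRTU constructs reporting endogenous transcription-factor activity; exposure 24 h. Gain or loss of signal fitted relative to DMSO.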

A short description of assay [6]: ATG_Ets_CIS: Attagene CIS-FACTORIAL HepG2 Assay for human Erythroblast Transformation Specific (ETS) (AID 2282941). Conditions: HepG2 ETS cis-reporter transcription, actives raise or lower the signal. In outline:
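HepG2 cells transfected with multiple cis-regulated reporter units measuring endogenous ETS-driven transcription, 24 h after dosing. Reporter mRNA quantified by RT-PCR with capillary electrophoresis; bidirectional fit relative to DMSO.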

The target in assay [7] is Hepatocyte nuclear factor 3-beta (Homo sapiens) (UniProt Q9Y261). The assay can be described thus: ATG_FoxA2_CIS: Attagene CIS-FACTORIAL HepG2 Assay for human Forkhead box A2 (FOXA2) (AID 2282942). Conditions: HepG2 cis-reporter transcription factor activity, 24 h; actives raise or lower the signal. In outline:
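Endogenous transcription factor activity is captured via cis-element-driven reporter transcripts in transfected HepG2. Total RNA taken at 24 h post-dosing; labelled RT-PCR products resolved by capillary electrophoresis. Gain or loss fitted versus DMSO.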

A short description of assay [8]: ATG_FoxO_CIS: Attagene CIS-FACTORIAL HepG2 Assay for human Forkhead box O (FoxO) (AID 2282943). The following applies: HepG2 Attagene cis-reporter, FoxO element, mRNA; actives raise or lower the signal. In outline:
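Endogenous transcription factor activity read from multiplexed cis-promoter reporter transcripts in transiently transfected HepG2, 24 h after dosing. Reporter RNA measured via RT-PCR plus capillary electrophoresis of FAM-labeled products; gain or loss relative to DMSO.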

Assay [9] is described as follows: ATG_GATA_CIS: Attagene CIS-FACTORIAL HepG2 Assay for human GATA Binding Protein (AID 2282944). The following applies: HepG2 GATA cis-element reporter, Attagene multiplex mRNA; actives raise or lower the signal. In outline: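 Read-out: fluorescent reporter mRNA fragments resolved by capillary electrophoresis after RT-PCR. Human liver HepG2 cells carried transiently transfected cis-regulated reporter constructs; chemicals incubated 24 h; gain or loss of signal fitted relative to DMSO.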

Assay [10] in a line: ATG_ERE_CIS: Attagene CIS-FACTORIAL HepG2 Assay for Estrogen Response Element (ERE) (AID 2282940). Conditions: HepG2 ERE cis-reporter, Attagene RNA transcript; actives raise or lower the signal. In outline: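 Readout: reporter mRNA induction by RT-PCR, FAM-labelled primer extension, HpaI digestion and capillary electrophoresis, 24 h after dosing transfected HepG2 cells. Endogenous transcription factors act on cis-element-regulated reporters. Gain or loss fitted against DMSO.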

Transcription factor E2F1 (Homo sapiens), sequence (Q01094 whole entry, looked up): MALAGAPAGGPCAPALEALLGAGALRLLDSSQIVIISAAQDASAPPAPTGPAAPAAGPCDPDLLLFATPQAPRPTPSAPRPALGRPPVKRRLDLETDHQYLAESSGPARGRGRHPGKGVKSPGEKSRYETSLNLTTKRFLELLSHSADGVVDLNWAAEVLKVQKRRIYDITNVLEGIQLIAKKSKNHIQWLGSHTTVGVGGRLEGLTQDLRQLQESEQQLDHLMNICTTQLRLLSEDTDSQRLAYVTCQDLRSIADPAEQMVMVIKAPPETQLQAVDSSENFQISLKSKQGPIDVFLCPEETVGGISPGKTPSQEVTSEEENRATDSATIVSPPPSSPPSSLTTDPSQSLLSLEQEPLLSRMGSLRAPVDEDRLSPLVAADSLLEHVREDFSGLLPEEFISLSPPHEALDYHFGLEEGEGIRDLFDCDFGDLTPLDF
Hepatocyte nuclear factor 3-beta (Homo sapiens), sequence (Q9Y261 whole entry, looked up): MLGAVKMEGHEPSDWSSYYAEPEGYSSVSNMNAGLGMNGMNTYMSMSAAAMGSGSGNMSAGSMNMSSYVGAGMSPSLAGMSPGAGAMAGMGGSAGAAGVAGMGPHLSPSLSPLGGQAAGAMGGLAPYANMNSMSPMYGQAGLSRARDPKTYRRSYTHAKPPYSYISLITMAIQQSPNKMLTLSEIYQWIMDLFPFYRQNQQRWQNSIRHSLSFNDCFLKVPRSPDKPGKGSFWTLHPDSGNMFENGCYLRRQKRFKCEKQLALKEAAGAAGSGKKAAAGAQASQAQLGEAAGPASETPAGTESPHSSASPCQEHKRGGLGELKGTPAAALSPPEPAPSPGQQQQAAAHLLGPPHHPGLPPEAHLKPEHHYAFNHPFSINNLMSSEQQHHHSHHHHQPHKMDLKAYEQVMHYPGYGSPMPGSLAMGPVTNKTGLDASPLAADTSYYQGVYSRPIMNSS

For `Oc1cc(Cl)ccc1Oc1ccc(Cl)cc1Cl`, the compound was called inactive in [1], in assay [2], in [3], in [4], in assay [5] and in [6]. Moreover, the call in assay [7], in [8] and in [9] was inactive. Moreover, the AC50 (as a rule, the midpoint of the concentration-response curve, whichever way the signal moves) in [2] is 13.4 µM (active); in assay [4] it was 11.3 µM (active) [middle of 4 runs]; in [6], 7.09 µM (active) and 17.9 µM (active) and 5.97 µM (active); in assay [9] it was 5.97 µM (active).
As for `C[C@H]1[C@H](c2ccc(Cl)cc2)SC(=O)N1C(=O)NC1CCCCC1`, the AC50 is 20.9 µM (active) in assay [1] and 15.4 µM (active) in [4]. The outcome in assay [2], in [3], in [5], in assay [10], in assay [6] and in [7] was inactive. Moreover, the call in assay [8] and in [9] was inactive.
For the compound `COC(=O)c1ccccc1S(=O)(=O)NC(=O)N(C)c1nc(C)nc(OC)n1`, the compound was classed as inactive in assay [1], in assay [2], in [3], in [4], in [5] and in assay [10]. Further, the compound was called inactive in assay [6], in assay [7], in assay [8] and in assay [9].
For the compound `CC1(c2ccc(Oc3ccccc3)cc2)OC(=O)N(Nc2ccccc2)C1=O` (centres undefined), the compound was called inactive in [1], in assay [2], in [3], in [4], in assay [5] and in [10]. For the same compound, the result in [6], in [7], in assay [8] and in assay [9] was inactive.
For the compound `C#CCN1C(=O)COc2cc(F)c(N3C(=O)C4=C(CCCC4)C3=O)cc21`, the compound was classed as inactive in assay [1], in assay [2], in assay [3], in assay [4], in assay [5] and in [10]. Besides, the result in assay [6], in assay [7], in assay [8] and in assay [9] was inactive.
For `CCOc1nc(NC)nc(NC(=O)NS(=O)(=O)c2ccccc2C(=O)OC)n1`, the compound was called inactive in [1], in assay [2], in [3], in assay [4], in assay [5] and in assay [10]. The compound was classed as inactive in assay [6], in assay [7], in [8] and in assay [9].
Regarding `CN1CSC(=S)N(C)C1`, the call in assay [1], in assay [2], in assay [3], in assay [4], in assay [5] and in assay [10] was inactive. Also, the call in [6], in [7], in assay [8] and in assay [9] was inactive.
Take `Cc1cc(C)nc(NC(=O)NS(=O)(=O)c2ccccc2C(=O)OC2COC2)n1`: the outcome in assay [1], in [2], in [3], in assay [5], in assay [6] and in assay [7] was inactive. The compound was called inactive in assay [8] and in assay [9]. The AC50 in assay [4] was 79 µM (active); in [10], 71 µM (active).
With `ClC1C(Cl)C(Cl)C(Cl)C(Cl)C1Cl` (centres undefined), the result in [1], in [2], in assay [3], in assay [4], in assay [5] and in assay [6] was inactive. Besides, the compound was called inactive in [7], in assay [8] and in [9]. Besides, the AC50 in assay [2] was 100 µM (active) and 69.6 µM (active); in assay [6], 8.89 µM (active).
As for `COc1nn(CSP(=S)(OC)OC)c(=O)s1`, the outcome in assay [1], in [2], in assay [3], in [4], in [5] and in [6] was inactive. The outcome in assay [7], in assay [8] and in [9] was inactive. Further, in assay [10], the AC50 is 24.8 µM (active).
On to `COC(=O)c1ccccc1CS(=O)(=O)NC(=O)Nc1nc(OC)cc(OC)n1`, for which the outcome in assay [1], in [2], in assay [3], in assay [4], in assay [5] and in [10] was inactive. The call in assay [6], in assay [7], in assay [8] and in assay [9] was inactive. Further, the AC50 in [2] is 125 µM (active).
In the case of `O=[N+]([O-])/N=C1\NCCN1Cc1ccc(Cl)nc1`, the result in assay [1], in [2], in assay [3], in [4], in assay [5] and in assay [10] was inactive. In addition, the compound was called inactive in assay [6], in assay [7], in assay [8] and in assay [9].
Turning to `Oc1ccc(Cl)cc1Cc1ccccc1`, the compound was classed as inactive in assay [1], in [2], in assay [3], in assay [4], in assay [5] and in assay [6]. Further, the result in assay [7], in assay [8] and in assay [9] was inactive. Besides, the AC50 in assay [2] was 11.1 µM (active); in [4], 14.9 µM (active); in assay [6], 16.3 µM (active); in assay [8], 20.4 µM (active); in assay [9], 20.2 µM (active).
